About 79,000 compounds went through this panel and 15% of them were active in at least one assay; those are over-represented in the sample as a whole. Values without a mark were called inactive. Rule as the data show it: active = growth inhibition above about 70%; inactive = the rest.

This assay is described as follows: NCI Yeast Anticancer Drug Screen. Data for the mlh1 strain (AID 171).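 Also: 0% = growth of vehicle-treated control cultures of the same strain.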 Conditions: S. cerevisiae mlh1 strain growth inhibition; at 1.2 µM; active compounds read high. The gist of the method: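 Inhibition values reflect reduced yeast growth in the presence of compound, referenced to vehicle controls, using a strain chosen for its alteration in DNA repair or cell cycle control.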
As for `C/C(=N\NC(=S)SCc1ccccc1)c1ccccn1`, the growth inhibition was 13%.

Regarding `CN(C)c1ccc(Sc2ccc3nc(N)nc(N)c3c2)cc1`, the growth inhibition is -4%.

On to `CC(=O)OCCOCNC(=S)N/N=C(\C)c1cnccn1`, for which the growth inhibition is -1%.

Consider `COc1ccc(C2c3cc4c(cc3OC(C)(O)C2C)OCO4)c(OC)c1` (configuration not stated), for which the growth inhibition was 3%.

As for `COc1cc(C2SCC(=O)N2c2ccc(-c3ccc(-n4c(-c5ccccc5)nc5ccccc5c4=O)cc3)cc2)cc(OC)c1OC` (configuration not stated), the growth inhibition was -1%.

On to `COc1ccc(Br)c(C(=O)Sc2nnnn2-c2cccc(Cl)c2)c1`, for which the growth inhibition is -14%.

As for `O=C(NNc1ccnc2cc(Cl)ccc12)/C(=C\c1ccccc1Cl)NC(=O)c1ccccc1`, the growth inhibition is -1%.

With `CSC(=S)Nc1cccc(C)n1`, the growth inhibition is -42%.

On to `O=C(/C=C\c1ccc(Cl)cc1Cl)c1cccs1`, for which the growth inhibition was -4%.

Turning to `COc1ccc(-c2cn(-c3ccc(I)cc3)c3ncnc(N)c23)cc1`, the growth inhibition is -2%.

As for `CN(C)c1ccc(C(C#N)=C(C#N)C#N)cc1`, the growth inhibition is 6%.

Consider `COc1cc(/C=C2\CCc3ccccc3C2=O)cc(OC)c1OC`, for which the growth inhibition was -3%.

Take `CC(C)/C(Cl)=N\OC(=O)Nc1cccc(Cl)c1`: the growth inhibition is -1%.

In the case of `CC1(C)[C@@H]2CC[C@]1(C)[C@H](OC(=O)CSC#N)C2`, the growth inhibition is 7%.

For the compound `NNC(=O)CCc1ccc2ccc3ccccc3c2c1`, the growth inhibition was 6%.

For the compound `COc1ccc(/C(C)=N/OC(=O)c2c(-c3ccccc3Cl)noc2C)cc1CN1CCOCC1`, the growth inhibition was -22%.

Turning to `C=CC(C)(O)CCC1C(=C)C(O)CC2C(C)(C)CCCC12C` (configuration not stated), the growth inhibition was -4%.

The record behind these values is PubChem BioAssay (NCI).
